Source: PubChem BioAssay (Tox21)
Several values for one entry are separate records, joined by “and”; a condition that tells them apart may be missing. Identical values can stand only once. Records with an inconclusive call do not appear. A call without a number means that no potency is given here. Unmarked numbers belong to inactive results. Activity calls are given as the source filed them. Calls follow the shape of the full dose curve.

Test: qHTS assay for small molecule agonists of the p53 signaling pathway - cell viability (AID 651633); also: nearly all actives have a fitted effect of over 30% in size;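 as to activity change, negative = cytotoxicity: p53RE-bla HCT reporter cells with a stable beta-lactamase p53 reporter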
Conditions: p53RE-bla HCT-116 viability, ATP luminescence, 16 h; series mostly up to 83.3 µM
Text: National Center for Advancing Translational Sciences [NCATS]
NIH Chemical Genomics Center [NCGC]
U.S. Environmental Protection Agency [EPA]
National Institutes of Environmental Health Sciences [NIEHS]
National Toxicology Program [NTP]
U.S. Food and Drug Administration [FDA]
p53, a tumor suppressor protein, is activated following cellular insult, including DNA damage and other cellular stresses. The activation of p53 regulates cell fate by inducing DNA repair, cell cycle arrest, apoptosis, or cellular senescence. The activation of p53, therefore, is a good indicator of DNA damage and other cellular stresses. […] The activation of the reporter gene under culture conditions can be detected by fluorescence intensity. This cell line was used to screen the Tox21 compound library in a 1536-well plate format and to identify agonists that activate the p53 signaling pathway.
Tox21 Assay Protocol Summary:
The p53RE-bla cells were dispensed at 4,000 cells/5 ul/well in 1536-well black wall/clear bottom plates using a Multidrop dispenser. After the assay plates were incubated at a 37 C/5% CO2 incubator for 5 hours, 23 nL of compounds dissolved in DMSO, positive controls or DMSO only was transferred to the assay plate by a pin tool. The plates were incubated at 37 C for 16 hours. After 1 uL of LiveBLAzerTM B/G FRET substrate was added using a Flying Reagent Dispenser, the plates were incubated at room temperature for 2 hours, and fluorescence intensity was measured by an Envision plate reader.
For cell viability readout that measures cytotoxicity, 4 ul/well of CellTiter-Glo reagent was added into the assay plates using a Flying Reagent Dispenser. After 30 min incubation at room temperature, the luminescence intensity in the plates was measured using a ViewLux plate reader.
Potency is read from the fitted curve at half-maximal effect.

| SMILES | Potency | activity change, negative = cytotoxicity |
| --- | --- | --- |
| S=C=Nc1ccccc1 | inactive | – |
| CSC1=N[C@@](C)(c2ccccc2)C(=O)N1Nc1ccccc1 | inactive | – |
| Cc1cccc(Cc2cnc[nH]2)c1C | inactive | – |
| O=[N+]([O-])c1cccc2cccc([N+](=O)[O-])c12 | inactive | – |
| CC[C@]1(O)CC[C@H]2[C@@H]3CCC4=CCCC[C@@H]4[C@H]3CC[C@@]21C | inactive | – |
| COCCC#N | inactive | – |
| COc1ccc2[nH]cc(CCN(C(C)C)C(C)C)c2c1 | inactive | – |
| Clc1cc(Cl)c(-c2cc(Cl)c(Cl)cc2Cl)cc1Cl | inactive | – |
| CC(=O)[O-].CC(=O)[O-].O.O.[Zn+2] | inactive | – |
| N#Cc1ccc(N(CC(N)=O)CC(F)(F)F)cc1C(F)(F)F | inactive | – |
| CC(=O)C(Cl)C(=O)N(C)C (stereo not given) | inactive | – |
| CN1[C@@H]2CC[C@H]1CC(O)C2 (stereo not given in full) | inactive | – |
| CN1C(=O)[C@@H](NC(=O)c2cc3ccccc3[nH]2)N=C(c2ccccc2)c2ccccc21 | inactive | – |
| Brc1ccc(Oc2ccc(Br)cc2Br)c(Br)c1 | inactive | – |
| N#Cc1sc2c(=O)c3ccccc3c(=O)c=2sc1C#N | 5.45 µM (active) | – |
| COC(=O)c1cc(Oc2ccc(Cl)cc2Cl)ccc1[N+](=O)[O-] | inactive | – |
| O=P(Cl)(Cl)Cl | inactive | – |
| O=C1C(Cl)=C(Cl)C(=O)C(Cl)=C1Cl | 19.3 µM (active) and 21.7 µM (active) | – |
| CCN(CC)C(=S)S | inactive | – |
| CCn1cc[n+](C)c1 (tested in a mixture with another compound) | inactive | – |

| SMILES | Potency | activity change, negative = cytotoxicity |
| --- | --- | --- |
| CCNS(=O)(=O)C(F)(F)C(F)(F)C(F)(F)C(F)(F)C(F)(F)C(F)(F)C(F)(F)C(F)(F)F | inactive | – |
| N#CC(C#N)=NNc1cccc(Cl)c1 | 0.864 µM (active) | – |
| CC1CCCC1 | inactive | – |
| Fc1ccc(C(OCCN2CCN(CCCc3ccccc3)CC2)c2ccc(F)cc2)cc1 | 26.6 µM (active) | – |
| [O-][Cl+3]([O-])([O-])O | inactive | – |
| [C-]1=CC=CC1.[Cl][Zr+2][Cl].c1cc[cH-]c1 | inactive | – |
| C#CCO | inactive | – |
| CC(Cc1ccc2c(c1)OCO2)NO (stereo not given) | inactive | – |
| Cc1cc2c3c(c1)C(c1ccccc1)=N[C@@H](NC(=O)c1ccncc1)C(=O)N3CC2 | inactive | – |
| Oc1cccc(Cl)c1Cl | inactive | – |
| O=c1c2ccccc2c(=O)c2c1cc(Cl)c1[nH]c3c([nH]c12)c(Cl)cc1c(=O)c2ccccc2c(=O)c13 | inactive | – |
| CNC(=O)O/N=C(\C)C(C)S(C)(=O)=O (stereo not given) | inactive | – |
| ClSC(Cl)(Cl)Cl | inactive | – |
| c1csc(-c2ccc(-c3cccs3)s2)c1 | inactive | – |
| CNC(=O)/C=C(\C)OP(=O)(OC)OC | inactive | – |
| Cc1cnc2c(C(=O)O)c(Cl)ccc2c1 | inactive | – |
| CC(=O)[O-].CC(=O)[O-].CC(=O)[O-].[Sb+3] | – | 11.3% [at 8.08 µM] |
| CCCCCCC[CH2][Sn]([Cl])([Cl])[CH2]CCCCCCC | 15.3 µM (active) | – |
| COC(=O)/C=C(\C)OP(=O)(OC)OC | inactive | – |
| COc1c2c(cc3c1OCO3)CCN(C)C2 | inactive | – |
